Test results as given in PubChem BioAssay (Tox21).
Results filed as inconclusive are left out. The source made the active and inactive calls. The call rests on the fitted dose curve; in most records, active means well fitted inhibition curve with a large enough effect in the signal ratio in the repeat runs (not every such curve was filed as active); inconclusive means weak or mixed curves, or effect the other way; inactive means no such curve, though single readings can be large or run the other way; the % refers to the signal ratio.

target: Glucocorticoid receptor (Homo sapiens) (UniProt P04150); assay: qHTS assay to identify small molecule antagonists of the glucocorticoid receptor (GR) signaling pathway (AID 720692); conditions: GR-bla HeLa, beta-lactamase FRET ratio, dexamethasone-stimulated, 18 h; series mostly up to 58.5 µM; activity change, negative = inhibition: at the top concentration
Sequence (P04150 whole entry, looked up): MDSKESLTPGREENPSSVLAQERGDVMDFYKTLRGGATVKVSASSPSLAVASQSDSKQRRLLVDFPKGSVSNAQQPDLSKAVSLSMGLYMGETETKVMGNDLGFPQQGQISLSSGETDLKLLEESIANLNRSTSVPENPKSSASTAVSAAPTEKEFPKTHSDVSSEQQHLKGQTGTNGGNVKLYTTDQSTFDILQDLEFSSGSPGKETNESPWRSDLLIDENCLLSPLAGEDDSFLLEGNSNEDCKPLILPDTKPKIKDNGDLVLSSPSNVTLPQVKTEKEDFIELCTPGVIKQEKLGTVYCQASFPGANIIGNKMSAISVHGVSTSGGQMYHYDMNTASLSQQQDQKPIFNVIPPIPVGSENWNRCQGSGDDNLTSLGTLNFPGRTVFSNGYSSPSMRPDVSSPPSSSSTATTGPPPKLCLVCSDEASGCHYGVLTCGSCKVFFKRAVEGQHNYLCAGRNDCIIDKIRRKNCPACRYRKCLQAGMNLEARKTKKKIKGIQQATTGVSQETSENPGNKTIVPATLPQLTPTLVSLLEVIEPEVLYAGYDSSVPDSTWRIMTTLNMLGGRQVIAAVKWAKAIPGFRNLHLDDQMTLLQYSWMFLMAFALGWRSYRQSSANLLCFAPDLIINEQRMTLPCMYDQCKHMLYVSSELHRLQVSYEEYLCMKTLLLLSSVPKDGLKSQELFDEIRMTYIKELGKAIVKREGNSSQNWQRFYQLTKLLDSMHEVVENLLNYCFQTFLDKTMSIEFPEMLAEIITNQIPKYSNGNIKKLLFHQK
In short: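 GR-bla HeLa cells carrying a GRE-driven beta-lactamase reporter received compound after 4 h plating, then dexamethasone (5 nM final). After 18 h at 37C, the FRET substrate was loaded for 2 h at room temperature and fluorescence read.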
On the % scale 0 is the no-effect control and ±100 the full control effect.

SMILES | outcome | activity change, negative = inhibition
Cc1ccc(S(=O)(=O)NC(=O)NN2CCCCCC2)cc1 | inactive | –
NC(=O)NC1NC(=O)NC1=O (stereo not given) | inactive | –
CCCCCCCCCCCCCCCC(=O)O | inactive | –
O=C(C1CCCCC1)N1CC(=O)N2CCc3ccccc3C2C1 (stereo not given) | inactive | –
COc1c2occc2cc2ccc(=O)oc12 | inactive | –
O=C(c1ccccc1)c1ccccc1 | inactive | –
COc1ccc2[nH]cc(CCNC(C)=O)c2c1 | inactive | –
CCCN(CCC)S(=O)(=O)c1ccc(C(=O)O)cc1 | inactive | –
Nc1ccc(S(=O)(=O)Nc2nccs2)cc1 | inactive | –
O=C(O)C(=O)O | inactive | –
NC(N)=NC(=O)c1nc(Cl)c(N)nc1N | – | 12.7% (inactive)
Cc1cc(=O)[nH]c(=S)[nH]1 | inactive | –
CCCCOC(=O)CC(CC(=O)OCCCC)(OC(C)=O)C(=O)OCCCC | – | -2.46% (inactive)
CC(O)CO (stereo not given) | inactive | –
O=C(O)c1cc(N=Nc2ccc(S(=O)(=O)Nc3ccccn3)cc2)ccc1O | inactive | –
CCCCC1C(=O)N(c2ccccc2)N(c2ccccc2)C1=O | – | -0.0706% (inactive)
CCCCC(CC)COC(=O)/C=C/c1ccc(OC)cc1 (stereo not given) | inactive | –
NC(=O)c1ccccc1O | inactive | –
O=C(O)CS | inactive | –
Cc1cn([C@H]2C[C@H](N=[N+]=[N-])[C@@H](CO)O2)c(=O)[nH]c1=O | inactive | –
